Reference: PubChem BioAssay (EPA / NIEHS)
The source made the active and inactive calls. How the source made its calls: active means hit-call score of the fitted dose curve at least 0.9, where 1 is the maximum; inactive means score below 0.9.

How the values were obtained:
[1] = APR_HepG2_CellLoss_72hr: Apredica 72-hour HepG2 Assay for Cell Loss (AID 2282915); conditions: high-content imaging
Summary of the method: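 HepG2 cells exposed 72 h to compound at 0.39–200 uM (10 concentrations, duplicate) in 0.5% DMSO. Fixed with 3.7% formaldehyde and Hoechst 33342-stained. Imaged at 20x; nuclear count gives cell number, fitted bidirectionally versus DMSO.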

[2] = APR_HepG2_P-H2AX_72hr: Apredica 72-hour HepG2 Assay for H2AX Phosphorylation (AID 2282916); conditions: imaging, actives raise or lower the signal;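 further: phospho-histone H2A.x immunostain intensity per cell marking DNA damage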
Summary of the method: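 Phospho-histone H2A.x immunofluorescence, multiplexed with Hoechst and c-Jun, quantified by high-content imaging. Compounds applied to HepG2 for 72 h across ten concentrations (0.39–200 uM, 0.5% DMSO), in duplicate; DMSO baseline.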

[3] = APR_HepG2_MitoMembPot_72hr: Apredica 72-hour HepG2 Assay for Mitochondrial Membrane Potential (AID 2282917); conditions: imaging, actives raise or lower the signal
Summary of the method: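 HepG2 cells dosed 72 hr with compound at 0.39–200 uM in duplicate, 0.5% v/v DMSO final. Mitochondria stained with 250 nM MitoTracker Red CMXRos for 30 min before formaldehyde fixation, imaged by high-content fluorescence; bidirectional fit versus DMSO.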

[4] = APR_HepG2_MitoticArrest_72hr: Apredica 72-hour HepG2 Assay for Mitotic Arrest (AID 2282918); conditions: high-content imaging, actives raise or lower the signal
Summary of the method: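 HepG2 cells treated 72 h at 0.39–200 uM, 0.5% DMSO final; formaldehyde-fixed, stained with Hoechst 33342 and phospho-histone H3 antibody, imaged by high-content fluorescence; bidirectional fit versus DMSO.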

[5] = APR_HepG2_MicrotubuleCSK_72hr: Apredica 72-hour HepG2 Assay for Microtubule CSK Stabilty (AID 2282919); conditions: HepG2 microtubule cytoskeleton, high-content imaging, actives raise or lower the signal
Summary of the method: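 HepG2, 72 hr cmpd exposure, 0.39–200 uM (10 pts, duplicate), 0.5% DMSO. 3.7% formaldehyde fix, 0.5% Triton perm, anti-alpha-tubulin/Cy5 plus Hoechst. HCS fluorescence intensity; bidirectional fit vs DMSO baseline; taxol as positive control.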

[6] = APR_HepG2_P-H2AX_24hr: Apredica 24-hour HepG2 Assay for H2AX Phosphorylation (AID 2282920); conditions: high-content imaging, actives raise or lower the signal
Summary of the method: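 HepG2 cells dosed 24 h at 0.39–200 uM (10 points, duplicate, 0.5% DMSO final). Formaldehyde-fixed and permeabilized, then immunostained for phospho-H2A.x with Hoechst. Fluorescence quantified by high-content imaging, fitted bidirectionally versus DMSO.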

[7] = APR_HepG2_StressKinase_72hr: Apredica 72-hour HepG2 Assay for Stress Kinase (AID 2282921); conditions: HepG2 stress kinase (phospho-c-Jun) imaging, actives raise or lower the signal
Summary of the method: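 Stress kinase signal is phospho-c-Jun immunofluorescence (1:500 primary, Cy3 secondary) in fixed, permeabilized human HepG2 cells imaged at 20x. Exposure lasted 72 hr over ten concentrations from 0.39 to 200 uM, 0.5% DMSO, in duplicate. Bidirectional fit versus DMSO.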

[8] = APR_HepG2_StressKinase_24hr: Apredica 24-hour HepG2 Assay for Stress Kinase (AID 2282922); conditions: HepG2 stress kinase (phospho-c-Jun) imaging, actives raise or lower the signal
Summary of the method: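 Read-out: phospho-c-Jun immunofluorescence (Cy3 secondary) quantified by high-content imaging at 20x, nuclei defined by Hoechst 33342. Human HepG2 liver cells dosed 24 hr, 0.39–200 uM, DMSO 0.5% v/v; gain or loss of signal fitted relative to DMSO.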

[9] = APR_HepG2_p53Act_72hr: Apredica 72-hour HepG2 Assay for p53 Activation (AID 2282923); conditions: high-content imaging, actives raise or lower the signal;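 further: average cellular p53 protein immunofluorescence intensity in HepG2 cells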
Summary of the method: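 After 72 h with compound (ten points, 0.39 to 200 uM, final DMSO 0.5% v/v), fixed HepG2 cells were labelled with sheep anti-p53 and Hoechst 33342 and imaged; gain or loss versus DMSO scored.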

[10] = APR_HepG2_MitoMass_72hr: Apredica 72-hour HepG2 Assay for Mitochondrial Mass (AID 2282924); conditions: high-content imaging, actives raise or lower the signal;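 further: MitoTracker Red CMXRos stain intensity per cell imaged as mitochondrial mass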
Summary of the method: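 Read-out: MitoTracker Red fluorescence intensity from automated imaging (20x, six fields per well) in human HepG2 liver cells. Dosing ran 72 hr, 0.39–200 uM, 0.5% DMSO; bidirectional curve fitting versus DMSO baseline.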

[11] = APR_HepG2_NuclearSize_72hr: Apredica 72-hour HepG2 Assay for Nuclear Size (AID 2282925); conditions: high-content imaging, actives raise or lower the signal
Summary of the method: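 Read-out: nuclear diameter from Hoechst 33342 images (ArrayScan, 20x, six fields/well), via cell-cycle image analysis. HepG2 were dosed 0.39–200 uM for 72 hr in 0.5% DMSO. Bidirectional fit relative to DMSO.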

[12] = ATG_CRE_CIS: Attagene CIS-FACTORIAL HepG2 Assay for human cAMP Responsive Element (CRE) binding protein 3 (AID 2282926); conditions: HepG2 CRE cis-reporter, Attagene multiplexed mRNA; actives raise or lower the signal
Summary of the method: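 Induced reporter mRNA from a CRE cis element, measured in HepG2 among many multiplexed units at 24 h. Detection used RT-PCR plus capillary electrophoresis of fluorescent fragments; DMSO served as negative control.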

[13] = molecular target: CCAAT/enhancer-binding protein beta (Homo sapiens) (UniProt P17676); test: ATG_C_EBP_CIS: Attagene CIS-FACTORIAL HepG2 Assay for human CCAAT/Enhancer Binding Protein (C/EBP) beta (AID 2282927); conditions: HepG2 Attagene cis-factorial transcription factor reporter; actives raise or lower the signal
Chain of CCAAT/enhancer-binding protein beta (Homo sapiens) (P17676 whole entry, looked up): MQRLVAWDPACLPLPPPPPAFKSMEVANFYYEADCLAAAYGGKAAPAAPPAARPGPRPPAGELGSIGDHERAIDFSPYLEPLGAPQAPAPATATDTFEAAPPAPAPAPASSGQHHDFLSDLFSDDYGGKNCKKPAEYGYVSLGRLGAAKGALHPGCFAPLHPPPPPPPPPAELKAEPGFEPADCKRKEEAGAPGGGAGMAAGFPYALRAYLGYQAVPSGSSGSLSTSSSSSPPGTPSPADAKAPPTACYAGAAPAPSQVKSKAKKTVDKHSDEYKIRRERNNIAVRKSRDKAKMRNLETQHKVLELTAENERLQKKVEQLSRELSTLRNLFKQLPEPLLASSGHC
Summary of the method: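 HepG2, transient MRTU transfection, 24 h treatment. RT-PCR plus CE fluorescence; DMSO negative control, bidirectional fit.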

[14] = ATG_CMV_CIS: Attagene CIS-FACTORIAL HepG2 Assay for human CMV (Internal Marker) (AID 2282928); conditions: HepG2 CMV promoter reporter, transcription factor profiling; actives raise or lower the signal;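 further: endpoint acts as a background internal control marker rather than a target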
Summary of the method: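 Reporter transcripts from transfected HepG2 cells are isolated after 24 h of chemical dosing, reverse-transcribed and amplified. Fragments labeled with 6-FAM are cut with HpaI and quantified by capillary electrophoresis; DMSO defines baseline.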

[15] = ATG_DR4_LXR_CIS: Attagene CIS-FACTORIAL HepG2 Assay for human Liver X Receptor (LXR), DR4 submotif (AID 2282929); conditions: HepG2 Attagene DR4 cis-reporter, mRNA transcription; actives raise or lower the signal
Summary of the method: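 Total RNA from 24 h-treated, MRTU-transfected HepG2 cells underwent reverse transcription, PCR, fluorescent primer extension and restriction digestion before capillary electrophoresis. Both increases and decreases in reporter signal were fitted against DMSO.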

[16] = molecular target: Aryl hydrocarbon receptor (Homo sapiens) (UniProt P35869); test: ATG_Ahr_CIS: Attagene CIS-FACTORIAL HepG2 Assay for human Aryl Hydrocarbon Receptor (Ahr) (AID 2282930); conditions: HepG2 AhR cis-factorial reporter transcription; actives raise or lower the signal
Chain of Aryl hydrocarbon receptor (Homo sapiens) (P35869 whole entry, looked up): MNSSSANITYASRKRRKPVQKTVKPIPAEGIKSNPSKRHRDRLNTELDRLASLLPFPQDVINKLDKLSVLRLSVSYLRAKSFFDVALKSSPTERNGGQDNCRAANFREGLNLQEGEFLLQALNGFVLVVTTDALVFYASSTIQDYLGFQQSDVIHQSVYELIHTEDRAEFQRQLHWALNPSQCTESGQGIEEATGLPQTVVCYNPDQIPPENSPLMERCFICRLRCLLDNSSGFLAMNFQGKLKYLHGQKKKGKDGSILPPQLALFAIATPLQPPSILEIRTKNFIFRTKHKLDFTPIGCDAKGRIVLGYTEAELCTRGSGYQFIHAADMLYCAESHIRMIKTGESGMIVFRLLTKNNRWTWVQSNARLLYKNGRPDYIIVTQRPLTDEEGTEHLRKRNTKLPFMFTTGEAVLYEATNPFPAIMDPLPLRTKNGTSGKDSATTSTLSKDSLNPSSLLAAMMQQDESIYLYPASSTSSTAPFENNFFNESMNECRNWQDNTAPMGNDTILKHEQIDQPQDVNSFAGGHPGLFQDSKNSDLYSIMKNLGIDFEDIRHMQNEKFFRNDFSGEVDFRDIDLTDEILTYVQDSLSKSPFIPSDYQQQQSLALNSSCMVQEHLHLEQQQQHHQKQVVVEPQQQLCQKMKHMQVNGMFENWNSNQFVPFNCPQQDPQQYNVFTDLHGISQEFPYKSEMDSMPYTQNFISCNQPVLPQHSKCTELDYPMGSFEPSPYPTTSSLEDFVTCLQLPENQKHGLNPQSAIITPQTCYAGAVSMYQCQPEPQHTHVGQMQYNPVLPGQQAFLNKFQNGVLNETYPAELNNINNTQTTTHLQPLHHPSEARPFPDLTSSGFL
Summary of the method: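 Endogenous factor activity is tracked through cis-promoter reporter units transfected into HepG2 cells. Transcript levels at 24 h are read by fluorescent RT-PCR and capillary electrophoresis, with activity in either direction scored relative to DMSO.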

[17] = ATG_AP_1_CIS: Attagene CIS-FACTORIAL HepG2 Assay for human Activator Protein 1 (AP-1) (AID 2282931); conditions: HepG2 Attagene cis-factorial AP-1 reporter mRNA; actives raise or lower the signal
Summary of the method: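 HepG2, transient cis-reporter transfection; 24 h; readout RT-PCR/CE fluorescence; DMSO baseline, gain and loss fitted.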

[18] = ATG_AP_2_CIS: Attagene CIS-FACTORIAL HepG2 Assay for human Activator Protein 2 (AP-2) (AID 2282932); conditions: HepG2 AP-2 cis-reporter, Attagene transcription factor profiling; actives raise or lower the signal
Summary of the method: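 Liver-derived HepG2 line, cis-reporter system measuring endogenous factors; 24 h dosing; reporter mRNA detected by fluorescent RT-PCR and capillary electrophoresis.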

[19] = ATG_BRE_CIS: Attagene CIS-FACTORIAL HepG2 Assay for human Bone Morphogenetic Protein (BMP) Response Element (BRE) (AID 2282933); conditions: HepG2 BMP response element reporter, Attagene transcription factor profiling; actives raise or lower the signal
Summary of the method: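 A HepG2 multiplex reporter system measured inducible reporter mRNA 24 h post-dosing. Detection: RT-PCR, 6-FAM primer extension, HpaI digestion, capillary electrophoresis. Activity fitted bidirectionally relative to DMSO.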

[20] = molecular target: Retinoic acid receptor alpha (Homo sapiens) (UniProt P10276); test: ATG_DR5_RAR_CIS: Attagene CIS-FACTORIAL HepG2 Assay for human Retinoic Acid Receptor Alpha (RARE), DR5 submotif (AID 2282934); conditions: HepG2 Attagene cis-factorial RARE DR5 reporter, mRNA; actives raise or lower the signal
Chain of Retinoic acid receptor alpha (Homo sapiens) (P10276 whole entry, looked up): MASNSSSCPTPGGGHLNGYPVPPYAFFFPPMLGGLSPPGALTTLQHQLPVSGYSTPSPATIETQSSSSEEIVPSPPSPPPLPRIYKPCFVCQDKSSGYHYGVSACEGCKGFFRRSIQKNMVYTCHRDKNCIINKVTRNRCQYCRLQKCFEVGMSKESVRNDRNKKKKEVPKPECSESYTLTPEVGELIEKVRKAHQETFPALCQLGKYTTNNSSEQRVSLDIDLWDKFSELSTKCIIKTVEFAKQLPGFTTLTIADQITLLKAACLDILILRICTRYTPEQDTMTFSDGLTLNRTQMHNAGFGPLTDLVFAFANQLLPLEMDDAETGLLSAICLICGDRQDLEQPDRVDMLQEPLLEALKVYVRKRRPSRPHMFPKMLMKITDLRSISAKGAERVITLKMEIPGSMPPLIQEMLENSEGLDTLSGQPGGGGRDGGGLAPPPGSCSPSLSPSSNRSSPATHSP
Summary of the method: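 After 24 h of chemical exposure, transiently transfected HepG2 cells were lysed for total RNA; the DR5-regulated reporter transcript was quantified via RT-PCR and capillary electrophoresis, with activity fitted bidirectionally against DMSO.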

Measured: AC50

COP(=S)(OC)SCn1nnc2ccccc2c1=O
active: [1] 100 µM | [12] 18.8 µM | [13] 6.88 µM | [17] 76.6 µM | [19] 13.3 µM
inactive: [2] | [3] | [4] | [5] | [6] | [7] | [8] | [9] | [10] | [11] | [14] | [15] | [16] | [18]

O=C(O)c1c(Cl)ccc2cc(Cl)cnc12
inactive: [1] | [2] | [3] | [4] | [5] | [6] | [7] | [8] | [10] | [11] | [12] | [13] | [14] | [15] | [16] | [17] | [18] | [19]

Clc1cccc(C(Cl)(Cl)Cl)n1
inactive: [1] | [2] | [3] | [4] | [5] | [6] | [7] | [8] | [9] | [10] | [11] | [12] | [13] | [14] | [15] | [16] | [17] | [18] | [19]

CCCCOCN(C(=O)CCl)c1c(CC)cccc1CC
inactive: [8] | [9] | [10] | [11] | [14] | [15] | [16] | [17] | [18] | [19]
active: [1] 30.6 µM | [2] 113 µM | [3] 33.2 µM | [4] 181 µM | [5] 10.6 µM | [7] 13.2 µM | [12] 0.654 µM | [13] 0.647 µM

COc1ccc(-c2ccccc2)cc1NNC(=O)OC(C)C
active: [14] 13.5 µM | [17] 14.7 µM | [19] 2.32 µM
inactive: [1] | [2] | [3] | [4] | [5] | [6] | [7] | [8] | [9] | [10] | [11] | [12] | [13] | [15] | [18] | [20]

COP(=O)(OC)O/C(C)=C/C(=O)N(C)C
inactive: [1] | [2] | [3] | [4] | [5] | [6] | [7] | [8] | [9] | [10] | [11] | [12] | [13] | [14] | [15] | [16] | [17] | [18] | [19]

COP(=S)(OC)Oc1ccc([N+](=O)[O-])c(C)c1
inactive: [2] | [3] | [4] | [5] | [6] | [7] | [8] | [9] | [10] | [11] | [13] | [14] | [15] | [16] | [18]
active: [1] 87.9 µM | [12] 17.8 µM | [17] 68 µM | [19] 32.7 µM

CCNC(=O)NC(=O)C(C#N)=NOC
inactive: [1] | [2] | [3] | [4] | [5] | [6] | [7] | [8] | [10] | [11] | [12] | [13] | [14] | [15] | [16] | [17] | [18] | [19]

CCOc1nc(C(Cl)(Cl)Cl)ns1
inactive: [1] | [2] | [3] | [4] | [5] | [6] | [7] | [8] | [9] | [10] | [11] | [13] | [14] | [15] | [16] | [17] | [18]
active: [12] 20.8 µM | [19] 24.6 µM

COC(=O)N(C(=O)N1CO[C@@]2(C(=O)OC)Cc3cc(Cl)ccc3C2=N1)c1ccc(OC(F)(F)F)cc1
active: [12] 0.67 µM | [15] 13.8 µM | [17] 4.67 µM | [19] 2.96 µM
inactive: [1] | [2] | [3] | [4] | [5] | [6] | [7] | [8] | [9] | [10] | [11] | [13] | [14] | [16] | [18]

CS(=O)(=O)c1ccc(C(=O)C2C(=O)CCCC2=O)c([N+](=O)[O-])c1
inactive: [1] | [2] | [3] | [4] | [5] | [6] | [7] | [8] | [9] | [10] | [11] | [12] | [13] | [14] | [15] | [16] | [17] | [18] | [19]
